Here are results for 13 compounds from PubChem BioAssay (NCI).

The panel holds about 83,000 compounds, 20% with a hit somewhere; the sample as a whole holds those more often.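 Compound tested at a single concentration for 48 hours in 96-well plates; a percent growth value below 10 was scored as active.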 Unmarked numbers belong to inactive results. The source made the active and inactive calls.

Common to all, as to test: NCI-60 one-dose screen, 48 h (100 = growth as untreated, 0 = no growth, -100 = all killed)
What all share (settings): 10 µM unless noted

The test system of assay [1] is HCT-15 colon.
Assay [2] deals with HT29 colon.
Assay [3] concerns SNB-75 CNS.
The subject of assay [4] is SNB-19 CNS.
The test system of assay [5] is U251 CNS.
For assay [6], the system named is PC-3 prostate.
In assay [7] the test system is SK-MEL-5 melanoma.
In assay [8] the test system is UACC-62 melanoma.
In assay [9] the test system is SK-MEL-28 melanoma.

Turning to `N=c1c(S(=O)(=O)c2ccccc2)cc2c(=O)n3ccccc3nc2n1C1CCCC1`, the growth in assay [1] was 86.2%; in [2], 117%; in [3], 61.1%; in assay [4], 90.3%; in assay [5], 85.9%; in assay [6], 85%. Moreover, the growth in assay [7] is 84.2%; in assay [8], 80.2%; in assay [9], 102%.
As for `CC(c1ccccc1)N1C(=O)C(C2SC(=S)N(C(C)c3ccccc3)C2=O)SC1=S` (configuration not stated), the growth was 54.9% in [1]; 72.5% in assay [2]; 89% in assay [3]; 78.6% in [4]; 85% in assay [5]; 84.7% in assay [6]. Further, the growth was 99.3% in assay [7], 77.7% in assay [8] and 86.6% in assay [9].
`CC(=O)O[C@H]1CC[C@@]2(C)C(=CC[C@@H]3[C@@H]2CC[C@]2(C)C(=O)N(O)C(=O)C[C@@H]32)C1`: the growth was 58.9% in assay [1]; 89.2% in assay [2]; 75.8% in assay [3]; 95.5% in assay [4]; 69.3% in assay [5]; 75.7% in [6]. Also, the growth is 98.4% in assay [7], 100% in assay [8] and 89.6% in [9].
With `COC1=C(Br)C(=O)C(OC)=C(Br)C1=O`, the growth in [1] is 96.1%; in [2], 106%; in [3] it was 103%; in assay [4], 95.8%; in assay [5] it was 104%; in assay [6] it was 107%. Besides, the growth in assay [7] was 99.4%; in assay [8], 91.2%; in [9], 117%.
As to `O=C(N/N=C\c1ccccc1O)C1CC1`, the growth in assay [1] was 92.5%; in assay [2] it was 107%; in assay [3], 98.1%; in assay [4], 101%; in assay [5], 103%; in assay [6] it was 92%. Besides, the growth was 109% in assay [7], 102% in assay [8] and 114% in [9].
With `C/C(=C(/c1ccccc1)c1ccc(N2C(=O)c3cccc4c(NCc5ccccc5)ccc(c34)C2=O)cc1)c1ccccc1`, the growth was 103% in assay [1]; 112% in assay [2]; 94.6% in [3]; 96.8% in assay [4]; 99.5% in assay [5]; 82.1% in assay [6]. Also, the growth in [7] was 99.3%; in assay [8], 80.3%; in [9] it was 107%.
With `CC(=O)OC[C@]12CC[C@@H](/C(C)=N/O)[C@@H]1[C@H]1CC[C@@H]3[C@@]4(C)CCCNC(C)(C)[C@@H]4CC[C@@]3(C)[C@]1(C)CC2`, the growth is 60.1% in assay [1]; 59.6% in [2]; 63.9% in assay [3]; 83.1% in assay [4]; 68.7% in assay [5]; 42.5% in assay [6]. Besides, the values for the growth in [7], in [8] and in assay [9] were 51.3%, 66.5% and 86%, respectively.
As for `Cn1cc(-c2csc(-c3c[nH]c4ccccc34)n2)c2cccnc21`, the growth in assay [1] was 25.6%; in assay [2], 10.2%; in [3], -5.48% (active); in assay [4], 47.2%; in assay [5], 27.2%; in [6], 22.1%. The growth in assay [7] is 11.1%; in [8] it was 44.7%; in assay [9] it was 53.9%.
Turning to `N=C(N)c1ccc(-c2ccc(-c3cc(F)cc(F)c3)o2)nc1`, the growth in assay [1] is 77.4%; in assay [2] it was 26.2%; in [3], 72.1%; in assay [4], 93.2%; in assay [5] it was 85.9%; in [6], 82.4%. The growth in assay [7] is 88.7%; in assay [8] it was 96.3%; in assay [9], 98.7%.
In the case of `COc1ccc2c(c1)C/C(=C\c1cc(-c3ccc4c(c3)OCO4)n[nH]1)C2=O`, the growth in assay [1] was 90.3%; in assay [2], 127%; in assay [3] it was 55.1%; in assay [4], 92.5%; in [5], 94.8%; in assay [6], 71.6%. The values for the growth in assay [7], in assay [8] and in assay [9] were 88.5%, 90.3% and 104%, respectively.
For the compound `COc1ccc2c(c1)C/C(=C\c1cc(-c3cc(OC)c(OC)c(OC)c3)n[nH]1)C2=O`, the growth in [1] was 91.1%; in assay [2] it was 89.3%; in assay [3], 78.4%; in assay [4], 91.9%; in assay [5], 92.3%; in assay [6], 56%. Further, the growth in assay [7] was 75.5%; in [8] it was 88.1%; in [9], 99.3%.
Take `O=c1c(CNc2ccc(S(=O)(=O)Nc3ncccn3)cc2)coc2ccccc12`: the growth in assay [1] was 84.5%; in assay [2], 110%; in assay [3], 79.4%; in [4], 94.2%; in assay [5] it was 93.3%; in assay [6] it was 92.2%. The growth was 95.9% in assay [7], 89.8% in assay [8] and 119% in [9].
For `Cn1cc(-c2nc(-c3cn(C)c4ncccc34)cs2)c2cc(F)ccc21`, the growth was 21.3% in assay [1]; 8.87% (active) in assay [2]; 29.1% in assay [3]; 46.4% in [4]; 31.8% in [5]; 47.1% in assay [6]. Moreover, the growth in assay [7] was 24.7%; in [8] it was 41.7%; in assay [9], 50.9%.
